This passage reports B-score results from PubChem BioAssay AID588676 (Johns Hopkins Ion Channel Center, 2011).

Structures are written as SMILES. Hit rate of the full screen: of about 310,000 compounds, about 3,900 (1.3%) were called active. The sample holds actives, similar compounds and a random draw of the others, so the mix is not that of the screen.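 How the source made its calls: active means calcium-response B-score plate-corrected more than 3 library SD below zero, starting fluorescence within 5 deviations, no agonist response on first addition; inactive means the rest.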

Chain of Mas-related G-protein coupled receptor member X1 (Homo sapiens) (Q96LB2 whole entry, looked up): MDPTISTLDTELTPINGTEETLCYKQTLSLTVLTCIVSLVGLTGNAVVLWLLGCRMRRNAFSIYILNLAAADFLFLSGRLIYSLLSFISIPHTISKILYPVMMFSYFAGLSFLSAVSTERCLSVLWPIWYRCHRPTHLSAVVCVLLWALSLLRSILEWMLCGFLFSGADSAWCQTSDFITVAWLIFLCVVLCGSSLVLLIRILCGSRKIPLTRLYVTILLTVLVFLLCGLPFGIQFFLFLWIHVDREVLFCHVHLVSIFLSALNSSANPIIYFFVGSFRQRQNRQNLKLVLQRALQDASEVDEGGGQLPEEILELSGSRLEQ

This test addresses Mas-related G-protein coupled receptor member X1 (Homo sapiens) (UniProt Q96LB2). Description: antagonists of human MrgX1 receptor, primary screen, HEK293 cells, Fluo-4 calcium flux (AID 588676).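 On B-score: peak minus trough fluorescence over baseline after final BAM8-22 challenge near maximal dose.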 To be noted: Fluo-4, BAM8-22 antagonism, at 10 µM; stronger effect = lower value. Background: Calcium assays in cells follow changes in intracellular calcium, usually with a dye or a luminescent sensor.
`CC1Cc2ccccc2N1C(=O)CSc1nnc(-c2ccc(S(=O)(=O)N3CCCC3)cc2)n1C` (stereo not drawn): the B-score result is “inactive”.

As for `COc1cccc(CNC(=O)C2CCN(S(=O)(=O)c3cccc4cccnc34)CC2)c1`, the B-score is -4.66 (active).

As for `CCOC(=O)C1CCN(C(=O)COC(=O)C2CCN(S(=O)(=O)c3ccc4c(c3)OCCO4)CC2)CC1`, the B-score result was “inactive”.

On to `Cc1cccc(Nc2nc(-c3ccccc3)cs2)n1`, for which the B-score entry was “inactive”.

With `COC(=O)[C@@H]1C[C@@]2(O)[C@@H](O)[C@@H](O)[C@@H](O)C[C@H]2N1Cc1ccc(C)s1`, the B-score entry is “inactive”.

Regarding `O=[N+]([O-])c1cc(S(=O)(=O)CCCN2CCOCC2)ccc1F`, the B-score is -6.04 (active).

`c1ccc(-c2[nH]ncc2-c2nc3ccccc3[nH]2)cc1`: the B-score is -5.86 (active).

`COc1ccc(NC(=S)N2N=CCC2c2ccccc2)cc1` (stereo not drawn): the B-score was -7.31 (active).

As for `Cc1c(CCO)c(=O)[nH]n1C(=O)c1c(F)cccc1F`, the B-score result is “inactive”.

In the case of `Cc1ccc2oc(=O)c3cnn(CC(=O)N4CCCCCC4)c3c2c1`, the B-score entry is “inactive”.

`O=C(Nc1nc2ccccc2s1)c1ccc2c(c1)OCO2`: the B-score result was “inactive”.

As for `Fc1ccccc1OCCCCn1cncn1`, the B-score result is “inactive”.

As for `O=C(O)c1ccc2c(c1)C(=O)N(c1ccc(/C=C/C(=O)c3ccccc3)cc1)C2=O`, the B-score is -6.62 (active).

With `CC(NCc1cccs1)C(=O)Nc1cc(Cl)cc(Cl)c1` (stereo not drawn), the B-score entry is “inactive”.

Turning to `Oc1ccccc1C=NC1CCCCC1N=Cc1ccccc1O` (stereo not drawn), the B-score result was “inactive”.

Regarding `COc1cc2c(cc1O)C(SC)=NC(C)(C)C2`, the B-score was -5.85 (active).

For `O=C(CSc1nnc2n1CCCN2)c1ccccc1`, the B-score result was “inactive”.

Consider `NC(=O)C1(C(N)=O)OC1c1ccc(Cl)cc1Cl` (stereo not drawn), for which the B-score entry was “inactive”.

Take `Cc1ccc(N(C(=O)Cc2cccs2)C2C=CS(=O)(=O)C2)cc1Cl` (stereo not drawn): the B-score result was “inactive”.

Take `COc1cc(NC(=S)NCc2ccco2)c(OC)cc1Cl`: the B-score result is “inactive”.

As for `CN1C(C(=O)NCC2CC2)CC2Cn3c(nc4ccccc43)C21` (stereo not drawn), the B-score entry was “inactive”.

In the case of `O=C(Nc1ccccc1Cl)N1CCN(c2ccc3nncn3n2)CC1`, the B-score is -4.64 (active).

As for `CCOC(=O)c1c(C)[nH]c(=S)c(C#N)c1-c1ccccc1`, the B-score is -6.66 (active).

Turning to `O=[N+]([O-])c1ccc(NCCCN2CCOCC2)c(Cl)c1`, the B-score result was “inactive”.

Regarding `CSCC[C@H](NC(=O)N1CCn2c1nc1ccccc12)C(=O)NCc1ccc2c(c1)OCO2`, the B-score result is “inactive”.

Turning to `Cc1cc(C)cc(C(=O)OCC(=O)NCCNC(=O)COC(=O)c2cc(C)cc(C)c2)c1`, the B-score entry is “inactive”.

Consider `CN(C)CCCn1c(=O)n(Cc2ccccc2)c(=O)c2c3c(sc21)CCCCC3`, for which the B-score entry was “inactive”.

Consider `CCN1CCN(C2CCCCC2NS(=O)(=O)c2ccc(Cl)cc2)CC1` (stereo not drawn), for which the B-score entry was “inactive”.

For `CSc1ccc(NC(=O)/C=C/C(=O)O)cc1`, the B-score result is “inactive”.

In the case of `Cc1cc(NC(=O)COC(=O)c2ccc(F)c(S(=O)(=O)N3CCOCC3)c2)no1`, the B-score entry was “inactive”.

As for `N=c1n(CCc2ccccc2)c2ccccc2n1Cc1ccccc1F`, the B-score entry was “inactive”.

Take `Cc1ccc(CS(=O)(=O)c2ncc(Cl)c(C(=O)Nc3nnc(C)s3)n2)cc1`: the B-score was -6.02 (active).

In the case of `O=C(Nc1ncccc1O)c1ccc(S(=O)(=O)N2CCCCCC2)cc1`, the B-score entry is “inactive”.

Consider `COc1ccc(C(=O)NCCn2nc(C)cc2C)cc1OC1CCN(C(C)=O)CC1`, for which the B-score entry was “inactive”.

Turning to `O=C(O)CCCN1C(=O)c2ccccc2Sc2ncccc21`, the B-score entry was “inactive”.

Turning to `CCOc1cc(S(=O)(=O)NCc2ccc3c(c2)OCO3)ccc1F`, the B-score entry is “inactive”.

In the case of `CCCN(CC(=O)Nc1ccc(C(N)=O)cc1)CC(=O)Nc1ccccc1C`, the B-score result was “inactive”.

Regarding `CCCn1c(=O)c2ccccc2n2c(SCC(=O)/C(C#N)=C(\C)N)nnc12`, the B-score is -7.91 (active).

With `COC(=O)c1ccc(NC(=O)CSc2nc(N)c(NC(=O)c3ccc(Br)o3)c(=O)[nH]2)cc1`, the B-score entry is “inactive”.

Consider `COc1ccc(CCNc2cc(N3CCN(C(=O)c4ccccc4OC)CC3)ccc2[N+](=O)[O-])cc1OC`, for which the B-score was -5.34 (active).

For the compound `Cc1cc(N2CCOCC2)nc2ccc(NC(=S)N3CCN(Cc4ccccc4)CC3)cc12`, the B-score entry was “inactive”.

As to `CCc1ccc(OC(C)C(=O)Nc2ccc(S(=O)(=O)Nc3cc(C)on3)cc2)cc1` (stereo not drawn), the B-score entry was “inactive”.

For the compound `CCn1c(SCC(=O)Nc2cc(C)ccc2C)nnc1-c1cnccn1`, the B-score entry is “inactive”.

For `CCCc1cc(=O)oc2c(C)c(OCC(=O)N3CCC(C(=O)O)CC3)ccc12`, the B-score entry is “inactive”.

On to `O=c1c2c(nc3cc(-c4cccc(Cl)c4)[nH]n13)CCCC2`, for which the B-score entry is “inactive”.

Regarding `NS(=O)(=O)c1ccc(CCNC(=S)Nc2ccc(S(N)(=O)=O)cc2)cc1`, the B-score result is “inactive”.

For the compound `FC(F)(F)c1cccc(-c2cc3ccccc3nc2N2CCCC2)c1`, the B-score result was “inactive”.

Regarding `CCOc1ccccc1C1CC(c2ccc(Cl)cc2)Nc2nc(N)nn21` (stereo not drawn), the B-score is -7.74 (active).

As for `c1ccc(-c2cc3c(NCC4COc5ccccc5O4)ncnc3s2)cc1` (stereo not drawn), the B-score result is “inactive”.

Regarding `O=[N+]([O-])c1ccc(F)cc1Oc1nc(-c2cccnc2)nc2ccccc12`, the B-score entry is “inactive”.

For `O=C(CCn1c(=S)[nH]c2cc3c(cc2c1=O)OCO3)NCc1ccc(Cl)cc1`, the B-score entry is “inactive”.

With `CCCCCc1nnc(NC(=O)c2ccc(=O)n(C)n2)s1`, the B-score result is “inactive”.

As for `CCN(CC)c1ccc(NC(=O)c2ccc(=O)[nH]c2)cc1S(=O)(=O)Nc1ccc(OC)cc1`, the B-score was -4.78 (active).

Turning to `O=C(CNC(=O)C12CC3CC(CC(C3)C1)C2)OCC(=O)N1CCCCC1`, the B-score result was “inactive”.

As to `CCOCCCn1c(NN)nc2ccccc2c1=O`, the B-score entry was “inactive”.

For `Cc1cc(C)cc(NC(=S)NCc2ccc(F)cc2)c1`, the B-score entry is “inactive”.

In the case of `CCOc1cc(/C=C2/N=C(c3ccc(C(C)(C)C)cc3)OC2=O)cc(Cl)c1OS(C)(=O)=O`, the B-score result was “inactive”.

For the compound `Cc1ccn2c(=O)nc(SCC(=O)NCc3ccc(F)cc3)nc2c1`, the B-score entry is “inactive”.

Take `COc1ccc(-c2cc(C(=O)N(C)Cc3ccc(OC)c(OC)c3OC)c3ccccc3n2)cc1OC`: the B-score result was “inactive”.

Consider `CCCn1nc2cc(C(=O)NCc3ccccc3)ccc2c1OCC`, for which the B-score result was “inactive”.

Turning to `CCc1nnc(NC(=O)c2cccc(S(=O)(=O)N(C)c3ccc(OC)cc3)c2)s1`, the B-score result was “inactive”.

Regarding `Cc1cnc(CN(C)C(=O)CC2C(=O)NCCN2Cc2cccc(F)c2F)[nH]1` (stereo not drawn), the B-score entry is “inactive”.

For the compound `Cc1c(CN2CCCCC2)c(O)n(CCO)c(=O)c1C#N`, the B-score result was “inactive”.

As for `COc1ccc(C(=O)Nc2c(N)nc(SCC(=O)Nc3ccc(C(C)=O)cc3)[nH]c2=O)cc1`, the B-score entry is “inactive”.

For the compound `CCN1CCN(CCNC(=O)c2ccc3c(c2)NC(=O)/C(=C\c2ccc(OC)c(OC)c2)S3)CC1`, the B-score result is “inactive”.

For the compound `Cc1ccc(S(=O)(=O)N2CCN(C)CC2)cc1C(=O)NC1CCCCC1`, the B-score entry is “inactive”.

Take `CNC(=S)N/N=C/c1ccc(OCc2ccccc2)c(Br)c1`: the B-score result was “inactive”.

As to `CCOC(=O)c1sc(NC(=O)CSc2nnc(-c3ccco3)o2)c(C(=O)OCC)c1C`, the B-score entry was “inactive”.

As for `CC1(C)Cc2c(C#N)c(SCc3nc4ccccc4[nH]3)nc(N3CCOCC3)c2CO1`, the B-score result was “inactive”.

`CC(C)(C)n1nc2c(c1NC(=O)c1ccc(S(=O)(=O)N3CCCC3)cc1)CS(=O)C2` (stereo not drawn): the B-score is -5.73 (active).

Turning to `O=C(CSc1c2c(nc3ccc(Cl)cc13)CCCC2)NCc1ccco1`, the B-score was -6.85 (active).

In the case of `O=C(COc1coc(CN2CCN(c3ccccc3)CC2)cc1=O)Nc1ccccc1F`, the B-score result was “inactive”.

`CCOC(=O)N1CCN(C(=O)c2cn(C)c3ccc(S(=O)(=O)N(CC)CC)cc3c2=O)CC1`: the B-score result is “inactive”.
